# ROMK mod: ROMK potassium channel modulators, primary screen, cell-based, thallium flux, MLSMR library; ATP-sensitive inward rectifier potassium channel 1 (Homo sapiens), P48048; 2% of 130,000 active; B-score at 10 µM; Tet-inducible ROMK, thallium flux fluorescence; actives lie on both sides;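 active = signal ratio slope over the read window, or its plate-corrected B-score, at least 3 SD from the plate mean, either direction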;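 also: B-score of the F/F0 ratio slope over 7 to 12 s after thallium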
# Target sequence (P48048 whole entry, looked up): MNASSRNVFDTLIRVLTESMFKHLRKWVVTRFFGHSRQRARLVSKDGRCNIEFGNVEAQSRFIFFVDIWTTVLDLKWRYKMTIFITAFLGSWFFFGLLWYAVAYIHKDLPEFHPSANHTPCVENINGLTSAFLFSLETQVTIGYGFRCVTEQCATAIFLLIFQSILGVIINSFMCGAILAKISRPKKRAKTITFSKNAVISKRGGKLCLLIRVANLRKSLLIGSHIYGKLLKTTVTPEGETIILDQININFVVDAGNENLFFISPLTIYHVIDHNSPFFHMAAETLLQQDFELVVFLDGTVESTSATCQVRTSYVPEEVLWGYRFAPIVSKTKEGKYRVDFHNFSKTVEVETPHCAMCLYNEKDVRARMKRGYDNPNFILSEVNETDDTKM
# Arbovirus inh: antivirals against arbovirus infection, primary screen, cell-based, full library, 10K replicate subset; arbovirus infection cell-based antiviral screen; inhibition, % at 10 µM; 0.37% of 200,000 active; in the data active = inhibition above about 30%
# PERK inh: block of dimerizer-induced PERK translation repression, primary screen, PERK inhibitor project, CHO PERK-DD cells, SEAP luminescence, HTS. Eukaryotic translation initiation factor 2-alpha kinase 3 (Homo sapiens), Q9NZJ5. CHO PERK-DD fusion, SEAP luminescence translation reporter. inhibition, % at 5.6 µM. 0.17% of 220,000 active;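 active = inhibition above the mean inhibition of all tested compounds plus 3 SD, set separately per screening campaign, cut at about 2.9% in these data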;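 also: PERK kinase domain activated by AP20187 dimerizer at 100 nM; 0% = DMSO with dimerizer and 100% = rapamycin at 8.4 µM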
# WT yeast gro inh: growth inhibition of WT strain, primary screen, mitochondrial fusion inhibitor project, WT and mutant strains, chemical genetic; mitochondrial fusion phenotypic screen; inhibition, % at 10 µM; 2.1% of 190,000 active; AID 1362, 2008; in the data active = inhibition above about 58%; tested in S. cerevisiae
# * hit, by the source's call; nt = not tested or not shown. Most compounds without a hit are left out; they make up all but 3.3% or so of the library.
SMILES,ROMK mod,Arbovirus inh,PERK inh,WT yeast gro inh
NNc1nc2c(Cl)c(Cl)ccc2s1,-0.25,20.3,0.9,77.7*
COc1cccc2sc(Nc3nc(-c4ccncc4)cs3)nc12,1.03,-9.4,0.2,5.6
O=C(COc1cccc(C(F)(F)F)c1)Nc1ccc(S(=O)(=O)N2CCCC2)cc1,nt,5.2,-0.1,-28.2
Cc1ccc(C(c2nnnn2CCc2ccccc2)N2CCC(C)CC2)cc1 (stereo not drawn),-0.21,-27.1,0.0,74.5*
CC(C)Cc1cc(C(=O)NCc2cccs2)no1,nt,-5.0,3.4*,-8.1
O=C(COC(=O)c1ccncc1)Nc1cc(Cl)c(Cl)cc1Cl,nt,5.2,0.1,71.4*
CCCCN(CCCC)Cc1cc2ccccc2c2c1COC2,-0.337,3.5,0.5,5.4
Cc1c(O)nc2sc3ccccc3n2c1=O,0.625,nt,4.4*,nt
CC(=O)c1sc(NC(=O)c2ccccc2)nc1-c1ccccc1,0.554,-4.9,-0.1,21.9
c1ccc(N2CCN(Cc3nnnn3C3CCCCC3)CC2)cc1,nt,9.6,-0.1,-5.0
Nc1nc2ccccc2n1/N=C/c1ccc(-c2ccccc2)o1,0.133,39.1*,-0.5,35.0
Cc1ccc(C(c2nnnn2CCc2ccccc2)N2CCSCC2)cc1 (stereo not drawn),nt,-8.2,0.4,28.8
CCOc1ccccc1N1CCN(C(=O)c2ccc3[nH]c4c(c3c2)CCCC4)CC1,-0.34,-25.4,-0.8,58.4*
c1cnc2ncc3sccc3c2c1,-0.252,10.8,2.1,-2.0
COC(=O)Nc1snnc1C,nt,6.3,1.0,63.3*
CCCCn1c(-c2csc(CC)c2)n[nH]c1=S,nt,0.3,0.9,67.2*
Cc1cccc(C)c1OCCOC(=O)c1n[nH]c2ccccc12,-0.768,-2.9,0.1,67.4*
O=C(N/N=C/c1ccc(O)cc1)/C(=C/c1ccccc1)CCO,nt,4.7,1.0,-5.1
CCCC(=O)Nc1ccc(Cl)c(NC(=O)c2ccc([N+](=O)[O-])cc2Cl)c1,0.0304,-5.6,0.8,-0.8
CNC(=O)c1ccsc1NC(=O)c1ccc2c(c1)CCCC2,0.946,-7.5,-0.3,71.8*
CCC1Oc2ccc(C)cc2N(CC(=O)NCCC2=CCCCC2)C1=O (stereo not drawn),nt,-5.1,-0.6,7.1
CSc1ccc(Cl)c(C(=O)NCCOc2cc(C(C)C)ccc2C)c1,nt,-2.0,0.8,67.0*
Cc1nn(Cc2ccc(Cl)cc2Cl)c(C)c1NC(=O)c1sc2ccccc2c1Cl,nt,-3.1,0.3,-11.7
CCC(Oc1ccccc1)C(=O)NCCOC (stereo not drawn),1.16,5.5,-0.3,-3.6
Cc1ccc(CNC(=O)C2CC(c3cccc([N+](=O)[O-])c3)=NO2)o1 (stereo not drawn),nt,-4.6,-0.2,25.5
SMILES,ROMK mod,Arbovirus inh,PERK inh,WT yeast gro inh
COc1ccc(CCNC(=S)Nc2cc(C)cc(C)c2)cc1,0,5.4,-1.8,59.0*
COc1cc(SC)ccc1C(=O)NCCOc1c(C)cc(C)cc1C,nt,-6.0,-0.9,27.1
CCOC(=O)c1ccc(Nc2nc(C(=O)OCC)nc3ccccc23)cc1,nt,-0.8,-1.4,5.3
O=C(c1cccc(Cl)c1)N1CCn2c1nc1ccccc12,0.558,-1.5,0.2,9.1
O=C(Nc1nnc(C(F)(F)F)s1)C1COc2ccccc2O1 (stereo not drawn),nt,24.3,-0.6,16.2
C/C(CC(=O)Nc1ccc(C)c(Cl)c1)=N\NC(=O)c1ccncc1,0.823,-2.2,1.6,-10.9
Cc1ccc(C2CC(c3cccs3)=NN2S(=O)(=O)c2ccc(C)cc2)cc1 (stereo not drawn),nt,0.7,0.1,61.3*
CCC(C)(C)NC(=O)C1CCN(c2nc(OC)nc(OC)n2)CC1,0.527,-3.6,1.1,0.5
CSc1ncc(Cl)c(C(=O)C(C#N)c2nc3c(C)cc(C)cc3c(=O)[nH]2)n1 (stereo not drawn),-0.137,41.1*,0.9,4.3
Cc1cccc(C)c1NC(=S)N1CCC(c2ccccc2)C1 (stereo not drawn),-1.32,10.4,0.4,18.2
O=c1c2c(-c3cccs3)csc2ncn1-c1ccc(Br)cc1,nt,-7.0,-0.4,24.8
CCOc1ccc(CN(C)CC(=O)NCc2ccccc2Cl)cc1,-2.41,9.7,0.1,-22.4
CC(C)N(Cc1ccccc1)C(=S)NC(=O)C1(C)CC1(Cl)Cl (stereo not drawn),5.06*,1.7,0.1,26.1
COc1cccc(C(=O)Nc2nnc(-c3ccc(Cl)cc3)o2)c1,nt,-23.7,nt,57.7
CCCCCn1c(N2CCC(Cc3ccccc3)CC2)nc2c1c(=O)[nH]c(=O)n2C,nt,-28.1,-1.1,88.5*
COc1ccc(/C=N/OCC(=O)Nn2c(C)nc3ccccc3c2=O)cc1,-0.921,1.9,0.1,-3.0
CCC(=O)NNC(=S)NC(=O)c1ccc(C)cc1,1.17,-8.9,1.9,25.5
CC1(C)CC(=O)C(C=Nc2ccccc2)=C(O)C1,0.315,3.3,-0.8,10.9
O=c1c2ccccc2nc(-c2ccco2)n1CCCn1ccnc1,nt,3.8,-0.7,18.3
Cn1c(N)c(S(=O)(=O)N2CCN(c3ccccc3)CC2)c(=O)n(C)c1=O,nt,10.1,0.2,-12.4
Cc1nc2ccccc2n1/N=C/c1cccnc1,1.25,-6.1,-1.5,-42.1
Clc1ccc(-c2n[nH]c3c2CCCC3)cc1,0.818,5.3,0.2,62.1*
O=C(COc1c(CO)cc(Br)cc1CO)NC1CCCc2ccccc21 (stereo not drawn),-0.561,2.8,1.1,-4.3
O=S(=O)(c1ccc(Cl)cc1)N1CCCN(c2nc3ccc(Cl)cc3s2)CC1,nt,nt,0.5,nt
COc1ccc(NS(=O)(=O)c2ccc(N3CCOCC3)c(NC(=O)c3ccccc3Cl)c2)cc1,0.0628,-15.6,-0.9,-6.3
SMILES,ROMK mod,Arbovirus inh,PERK inh,WT yeast gro inh
CCOC(=O)C1[C@H]2C(=O)N(CCCOC)C[C@]23C=C[C@H]1O3 (stereo partly drawn),0.234,1.3,0.5,3.6
CC1CC2=C(NC(=S)NC2c2cccc(F)c2)/C(=C/c2cccc(F)c2)C1 (stereo not drawn),-0.221,-3.5,0.4,61.3*
Cc1[nH]c2ccccc2c1/C=N/NC(=O)C1CC1(c1ccccc1)c1ccccc1 (stereo not drawn),0.861,-35.1,-0.4,83.7*
NNC(=O)/C(=N/Nc1ccccc1)S(=O)(=O)c1ccc(Cl)cc1,-0.208,-23.5,-0.3,69.0*
Cc1cc(C=O)c(C)n1-c1ccc(N2CCCC2)c([N+](=O)[O-])c1,-0.927,-4.0,-0.1,-4.5
C=CCNc1oc(Cc2cccc3ccccc23)nc1C#N,nt,1.6,-0.2,3.7
Cc1ccc(NC(=O)C2(c3ccccc3)CC2(Cl)Cl)cc1C (stereo not drawn),nt,-8.3,0.5,73.3*
Cc1[nH]c2ccccc2c1C(=O)COC(=O)c1c(-c2c(F)cccc2Cl)noc1C,nt,-25.4,-0.1,85.3*
CCOc1ccc(C(c2c(NC(=O)c3ccccc3)sc(C)c2C)N2CCN(C)CC2)cc1 (stereo not drawn),nt,-27.7,-0.6,77.9*
CC1CC(C)CN(c2ccc([N+](=O)[O-])cc2-c2nn[nH]n2)C1 (stereo not drawn),1.13,-4.7,-0.2,-7.3
COc1ccc(OC)c(/C=C/C(=O)NCCc2nc3ccccc3[nH]2)c1,nt,nt,-1.2,nt
COc1ccccc1Cn1c(-c2ccccc2OC)nc2ccccc21,-0.0803,-22.8,-1.8,72.1*
CCCCn1c(-c2csc(C(C)C)c2)n[nH]c1=S,-0.872,5.8,0.3,65.1*
CC(NC(=O)CCc1nnc(-c2ccc(-c3ccccc3)cc2)o1)c1nc2ccccc2[nH]1 (stereo not drawn),0.2,8.5,-1.3,-19.7
CC(C)(C)n1nnnc1C(c1cccs1)N1CCCC2(CCCCC2)C1 (stereo not drawn),nt,14.8,0.4,77.7*
Clc1ccc2c(N/N=C/c3cccc(Br)c3)ccnc2c1,nt,-32.3,-0.1,98.7*
